From PubChem BioAssay (NCATS)
Inconclusive results are not listed. The source made the active and inactive calls. The call rests on the fitted dose curve; in most records, active means well fitted inhibition curve with a large enough effect; inconclusive means small, poorly fitted or top-dose-only effect; inactive means flat fitted curve, though single readings scatter.

Legend:
Test in all cases: qHTS profiling for inhibitors of Plasmodium falciparum proliferation (AID 504749); further: nearly all actives have a fitted effect of over 60% in size
Details in all cases: P. falciparum in erythrocytes, SYBR Green DNA, 72 h; series mostly up to 28.7 µM
7G8 = test system: 7G8
How it was run: (§1)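 Infected RBCs, 0.3% parasitemia/2.5% Hct final; cpd 72 h, 37 C, 5% CO2; lysis buffer with saponin/triton/SYBR Green I, o/n RT dark; FI 485/535; norm. to artemisinin (0.29 uM) and DMSO.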

AS120 = test system: AS120
How it was run: as §1

ATS189 = test system: ATS189
How it was run: as §1

ATS95 = test system: ATS95
How it was run: as §1

C2A = test system: C2A
How it was run: as §1

CP191 = test system: CP191
How it was run: as §1

CP237 = test system: CP237
How it was run: as §1

CP250 = test system: CP250
How it was run: as §1

CP256 = test system: CP256
How it was run: as §1

CP266 = test system: CP266
How it was run: as §1

Dd2 = test system: Dd2
How it was run: as §1

ECU = test system: ECU
How it was run: as §1

GB4 = test system: GB4
How it was run: as §1

HB3 = test system: HB3
How it was run: as §1

P93_24 = test system: P93_24
How it was run: as §1

P94_40 = test system: P94_40
How it was run: as §1

PAD = test system: PAD
How it was run: as §1

SC27B = test system: SC27B
How it was run: as §1

TAB109 = test system: TAB109
How it was run: as §1

TAB113 = test system: TAB113
How it was run: as §1

Measured: Potency
Potency means the concentration at half of the fitted maximal effect.

CN1[C@H]2CC(OC(=O)[C@H](CO)c3ccccc3)C[C@H]1[C@H]1O[C@H]12 (stereo not given in full)
inactive: 7G8 | AS120 | ATS189 | ATS95 | C2A | CP191 | CP237 | CP250 | CP256 | CP266 | Dd2 | ECU | GB4 | HB3 | P93_24 | P94_40 | PAD | SC27B | TAB109 | TAB113

CO[C@H]1/C=C/O[C@@]2(C)Oc3c(C)c(O)c4c(O)c(c5c(c4c3C2=O)NC2(CCN(CC(C)C)CC2)N=5)=NC(=O)/C(C)=C\C=C\[C@H](C)[C@H](O)[C@@H](C)[C@@H](O)[C@@H](C)[C@H](OC(C)=O)[C@@H]1C
active: 7G8 7.08 µM | AS120 12.6 µM | ATS189 5.01 µM | ATS95 8.91 µM | C2A 8.91 µM | CP191 8.91 µM | CP237 10 µM | CP250 7.08 µM | CP256 8.91 µM | Dd2 7.94 µM | ECU 7.94 µM | GB4 12 µM | HB3 11.2 µM | P93_24 6.31 µM | P94_40 8.91 µM | PAD 10 µM | SC27B 8.91 µM | TAB109 11.2 µM | TAB113 7.94 µM
inactive: CP266
